High-throughput results (PubChem BioAssay)
HPGD block = HPGD (human) dehydrogenase inhibition; P15428; purified HPGD, NADH fluorescence kinetic, PGE2 substrate; Potency, µM, most hits filed as inhibitors; 150,000 compounds, 4.3% hits; active = well fitted inhibition curve with a large enough effect, not every such curve was filed as active; inconclusive = small, poorly fitted or top-dose-only effect, or another doubt; inactive = no such curve, though single readings can be large or run the other way
Target sequence (P15428 whole entry, looked up): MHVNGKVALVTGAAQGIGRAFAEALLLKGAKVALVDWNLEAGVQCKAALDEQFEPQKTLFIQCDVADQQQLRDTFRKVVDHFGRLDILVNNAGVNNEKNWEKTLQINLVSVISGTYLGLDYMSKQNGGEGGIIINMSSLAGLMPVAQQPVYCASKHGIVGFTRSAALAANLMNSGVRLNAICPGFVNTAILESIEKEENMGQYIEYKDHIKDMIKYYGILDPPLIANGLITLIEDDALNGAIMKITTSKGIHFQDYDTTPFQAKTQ
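20 nM HPGD preincubated 15 min at room temperature with compound in 50 mM Tris-HCl pH 8, 0.01% Tween 20. Started with 1 mM NAD+ and 30 uM prostaglandin E2; NADH fluorescence (360/450 nm) read 5 times over 30-s intervals, last minus first.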
ALDH1A1 inh = ALDH1A1 (human) enzyme inhibition; Purified ALDH1A1, NADH fluorescence, propionaldehyde substrate; Potency, µM (doses to about 75.3 µM), hits mostly inhibitors; 220,000 compounds, 7.3% hits; AID 1030; active = well fitted inhibition curve with a large enough effect, not every such curve was filed as active; inconclusive = small, poorly fitted or top-dose-only effect, or another doubt; inactive = no such curve, though single readings can be large or run the other way
Target sequence (P00352 whole entry, looked up): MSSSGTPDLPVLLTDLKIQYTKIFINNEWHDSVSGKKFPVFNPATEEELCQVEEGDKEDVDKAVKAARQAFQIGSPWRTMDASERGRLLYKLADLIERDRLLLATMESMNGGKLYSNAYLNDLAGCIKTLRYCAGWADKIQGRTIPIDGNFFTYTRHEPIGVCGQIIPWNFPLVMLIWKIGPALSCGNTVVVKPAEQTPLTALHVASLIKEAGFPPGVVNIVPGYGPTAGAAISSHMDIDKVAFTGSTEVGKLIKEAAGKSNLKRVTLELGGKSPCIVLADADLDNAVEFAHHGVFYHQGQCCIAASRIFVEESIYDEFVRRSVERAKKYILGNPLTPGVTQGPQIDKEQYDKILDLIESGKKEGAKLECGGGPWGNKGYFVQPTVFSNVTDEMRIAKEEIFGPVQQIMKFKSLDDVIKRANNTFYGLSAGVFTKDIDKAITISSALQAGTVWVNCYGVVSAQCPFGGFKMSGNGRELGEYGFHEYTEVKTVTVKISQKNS
HTT ATP protect = cytoprotection in Huntington HTT-Q103 PC12 cell model; 230,000 compounds, 0.14% hits; Potency, µM (series often up to 56.4 µM), hits mostly activators; PC12 HTT-Q103 induced, cytoprotection, ATP luminescence, 40 h; AID 1471; also: nearly all actives have a fitted effect of over 45% in size
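Readout: ATPlite luminescence (ATP level). Model: stable PC12, inducible Htt exon1 Q103-GFP. Inducer: tebufenozide, 100 nM final. Compounds: dose series. No G418 in medium.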
HttQ103 aggreg = inhibitors of mutant huntingtin aggregate formation in PC12 cells; Potency, µM (titrated, usually from 46.1 µM), actives largely listed as inhibitors; 220,000 compounds, 1.1% hits; PC12 HttQ103-GFP aggregates, Acumen cytometry, 40 h; also: nearly all actives have a fitted effect of over 60% in size
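Ecdysone-promoter PC12 model expressing HTT exon 1 Q103 fused to GFP, induced by tebufenozide at 100 nM final. Compounds titrated; aggregates sized 1–25 µm scored on a 488 nm laser cytometer.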
LMNA splice mod = changes lamin A minigene splicing in HeLa cells; HeLa LMNA splicing GFP/RFP minigene ratio, 48 h; Potency, µM (titrated, usually from 46.1 µM), most hits filed as inhibitors; 200,000 compounds, 0.01% hits; active = well fitted inhibition curve with a large enough effect in the signal ratio, with a control signal flat, not every such curve was filed as active; inconclusive = small, poorly fitted or top-dose-only effect, or effect the other way, or a change in a side signal; the % refers to the signal ratio
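Read-out is the ratio of GFP to DsRed2 object intensity, acquired by 488 nm laser-scanning cytometry on HeLa lamin A-EGFP minigene reporter cells. Compound incubation 48 hrs at 37 °C in Opti-MEM with 2% FBS; DMSO 0.5% final.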
Large screens that a line does not name were inactive. Hits are enriched below; roughly 8.8% of the tested compounds scored in any of these assays. Unless noted, calls follow the shape of the dose curve; as a rule, active = well fitted curve in the direction sought with a large enough effect; inconclusive = small, poorly fitted or top-dose-only effect, or another doubt; inactive = no such curve, though single readings can be large; an effect the other way counts as inactive or inconclusive.

Cc1ccc([N+](=O)[O-])cc1NC(=S)NC(=O)C(C)(C)C	HPGD block 7.1µM, ALDH1A1 inh 4.5µM
C=C1CC[C@@H]2O[C@]2(C)CC[C@@H]2[C@H]1CC2(C)C	none (no result: HPGD block, ALDH1A1 inh, HttQ103 aggreg, LMNA splice mod)
COc1cc(OC)cc(C(=O)NCC2CCCO2)c1 (configuration not stated)	HPGD block 25µM
CC1=NNC(=O)/C1=C\c1cn(-c2ccccc2)nc1-c1ccc(F)cc1	ALDH1A1 inh inconclusive, HttQ103 aggreg inconclusive, LMNA splice mod inconclusive (no result: HPGD block)
O=C(C(Cc1ccccc1)n1cccc1)N1CCN(c2cccc(Cl)c2)CC1 (configuration not stated)	HttQ103 aggreg inconclusive, LMNA splice mod inconclusive
COc1cc(-c2cc(OC)c3c(C)oc(C)c3c(=O)c2)ccc1OC(=O)c1cccc(C)c1	none (no result: HPGD block, ALDH1A1 inh, HTT ATP protect, HttQ103 aggreg)
CCOC(=O)c1ccc(NC(=S)NCCCN2CCCC2=O)cc1	ALDH1A1 inh 0.032µM (no result: HPGD block, LMNA splice mod)
CCc1ccc(N(C(=O)c2csnn2)C(C(=O)NC(C)(C)CC)c2ccccn2)cc1 (configuration not stated)	ALDH1A1 inh inconclusive (no result: HPGD block, LMNA splice mod)
Nc1ccn([C@H]2O[C@H](CO)[C@@H]3[O][Sn]([c]4ccccc4)([c]4ccccc4)[O][C@H]32)c(=O)n1	none (no result: HttQ103 aggreg, LMNA splice mod)
COc1ccc(S(=O)(=O)Nc2ccc(S(=O)(=O)N3CCCCC3)cc2)cc1C	ALDH1A1 inh 3.98µM
CCN(CC(=O)Nc1ccc2c(c1)OCCO2)Cc1cc(=O)n2ccsc2n1	ALDH1A1 inh 20µM (no result: HPGD block, LMNA splice mod)
O=C1c2ccccc2C(=O)C12OC2c1cccc2ccccc12 (configuration not stated)	HPGD block inconclusive, ALDH1A1 inh 1µM, HttQ103 aggreg 35µM
Cc1ccc(C)c(NC(=O)c2ccccc2NC(=O)C2CCCO2)c1 (configuration not stated)	LMNA splice mod inconclusive (no result: HPGD block)
Cc1ccc(Cn2nnc3c(=O)[nH]c(C4CCCN(C(=O)Nc5ccc(F)cc5F)C4)nc32)cc1 (configuration not stated)	ALDH1A1 inh inconclusive
CCC(C)NC(=O)c1nc2c(nnn2Cc2ccccc2Cl)c(=O)[nH]1 (configuration not stated)	LMNA splice mod inconclusive (no result: HPGD block)
O=c1cc(CSc2ccccc2)[nH]c2ccc(F)cc12	none (no result: HPGD block, ALDH1A1 inh, HTT ATP protect, HttQ103 aggreg)
CC(C)NC(=S)N1CCN(S(=O)(=O)c2cccc(C(F)(F)F)c2)CC1	none
C[C@@]12CC[C@@H]3[C@H](CCC4=CC(=O)CC[C@]43C)[C@@H]1CC[C@@H]2C(=O)Cn1cnc2c(=S)nc[nH]c21	none (no result: HttQ103 aggreg, LMNA splice mod)
Cc1ncoc1C(=O)N1CCCC(C(=O)c2cccc(OC(C)C)c2)C1 (configuration not stated)	ALDH1A1 inh 25.1µM (no result: HPGD block, LMNA splice mod)
CC1(C)CC(=O)C=C(Nc2ccccc2F)C1	HPGD block 22µM, ALDH1A1 inh inconclusive
O=C1CC(c2ccccc2)N1c1ccccc1 (configuration not stated)	none
COc1ccc(S(=O)(=O)NC2CCCCC2)cc1-n1cnnn1	ALDH1A1 inh 1.6µM (no result: HPGD block)
O=C(c1ccc2c(c1)N(Cc1cccc(F)c1)C(=O)c1ccccc1S2)N1CCCC1	none (no result: HPGD block, ALDH1A1 inh, HTT ATP protect, HttQ103 aggreg)
COc1cccc([C@@H]2Oc3ccc(Br)cc3C[C@H]2OC(=O)NS(=O)(=O)c2ccc(F)cc2)c1	none (no result: HttQ103 aggreg, LMNA splice mod)
O=C1CS/C(=C/C(=O)c2ccccc2)N1	HPGD block 20µM
CCCCNC(=O)C(CC)Sc1nnc(-c2ccc(OC)c(OC)c2)c(-c2ccc(OC)c(OC)c2)n1 (configuration not stated)	none (no result: HPGD block, ALDH1A1 inh, HTT ATP protect, HttQ103 aggreg)
CCOC(=O)c1sc2nc(SCC(=O)N(CC)CC)n(CCCN3CCCC3=O)c(=O)c2c1C	none (no result: HPGD block, LMNA splice mod)
Cn1c(Sc2ccc(Br)cc2)c(C=O)c2ccccc21	HttQ103 aggreg 10µM, LMNA splice mod inconclusive
Cc1ccc(C(=O)NC(=S)NCC2CCCO2)cc1Br (configuration not stated)	ALDH1A1 inh 8.9µM, LMNA splice mod inconclusive (no result: HTT ATP protect)
COc1cc(OC)c(S(=O)(=O)N2CCCCC2)cc1S(=O)(=O)N1CCCCC1	ALDH1A1 inh 3.55µM
COc1cccc(C(=O)Nc2cccc(-c3nc4ncccc4o3)c2C)c1	ALDH1A1 inh inconclusive
COc1ccccc1NC(=O)Cn1c(=O)n2nc(C)nc2c2ccccc21	ALDH1A1 inh 20µM
COc1cccc(/C=N/NC(=S)Nc2cccc(C(=O)O)c2)c1	ALDH1A1 inh 32µM (no result: HPGD block, HTT ATP protect, LMNA splice mod)
C/C(CC(=O)Nc1ccccc1Cl)=N\NC(=O)C(=O)NCCO	ALDH1A1 inh 10µM (no result: HPGD block)
O=S(=O)(c1cccs1)N1CCCc2cccc(O)c21	HPGD block 12.6µM, ALDH1A1 inh inconclusive, HttQ103 aggreg 11.2µM
O=C(NCC1CCCO1)c1sc2cc(Cl)ccc2c1Cl (configuration not stated)	HPGD block 14µM, ALDH1A1 inh inconclusive, LMNA splice mod inconclusive
O=c1oc(Nc2ccccc2Cl)nc2ccccc12	ALDH1A1 inh inconclusive (no result: HPGD block, LMNA splice mod)
O=C(NCCC1=CCCCC1)C1CCN(S(=O)(=O)c2ccc(-n3cnnn3)cc2)CC1	ALDH1A1 inh inconclusive, LMNA splice mod inconclusive
CCCCN1C(=O)C2C3C=CC(C2C1=O)C1C2C(=O)N(CCCC)C(=O)C2C31 (configuration not stated)	none
CN(C)c1ccc(C(=S)N2CCN(c3ccccc3)CC2)cc1	ALDH1A1 inh 13µM, LMNA splice mod inconclusive
CCN(CC)S(=O)(=O)c1ccc(NC(=O)c2cc3ccc4cccnc4c3[nH]2)cc1	none (no result: HPGD block, ALDH1A1 inh, HTT ATP protect, HttQ103 aggreg)
Cc1ccc(Cl)cc1N1CCN(C(=O)c2cc(S(=O)(=O)N3CCC(C)CC3)cn2C)CC1	none (no result: HPGD block, ALDH1A1 inh, HTT ATP protect, HttQ103 aggreg)
COc1ccc(NC(=S)NC(NC(=O)c2cccc3ccccc23)C(Cl)(Cl)Cl)c([N+](=O)[O-])c1 (configuration not stated)	ALDH1A1 inh 28µM, HttQ103 aggreg inconclusive, LMNA splice mod inconclusive
Oc1c(C(c2ccc(Cl)cc2)N2CCCC2)cc(Cl)c2cccnc12 (configuration not stated)	ALDH1A1 inh 14.1µM, HttQ103 aggreg inconclusive, LMNA splice mod inconclusive (no result: HPGD block)
Cc1c(Cl)cccc1NC(=O)CCn1c(=O)c2cccn2c2ccccc21	none (no result: HPGD block, ALDH1A1 inh, HTT ATP protect, HttQ103 aggreg)
Cc1ccc(N2C(=O)CN(Cc3cccs3)C2=S)cc1C	none (no result: HPGD block)
Cc1ccc(C(=O)Nc2ccc(NC(=O)c3cccs3)cc2)cc1[N+](=O)[O-]	none (no result: HPGD block, LMNA splice mod)
CCCc1ccc(S(=O)(=O)NCCc2ccncc2)cc1	ALDH1A1 inh inconclusive, HttQ103 aggreg inconclusive, LMNA splice mod inconclusive
COc1ccc(Nc2ccc(C(=O)O)cc2[N+](=O)[O-])cc1	none
Cc1ccc(NC(=S)Nc2ccc3nc(-c4ccccn4)c(-c4ccccn4)nc3c2)cc1C	ALDH1A1 inh 18µM
C/C(CC(=O)Nc1cccc(Cl)c1C)=N\NC(=O)C(=O)NCC(C)C	ALDH1A1 inh inconclusive (no result: HTT ATP protect)
CCCCCCn1c(CN2CCN(CCO)CC2)nc2c1c(=O)n(C)c(=O)n2C	ALDH1A1 inh 4µM
COc1ccc(S(=O)(=O)Nc2ccc(S(=O)(=O)N3CCCCC3)cc2)cc1	ALDH1A1 inh 0.355µM
CC1CC(C)(C)N2C(=O)C(=C(C#N)C#N)c3cccc1c32 (configuration not stated)	none (no result: HPGD block, ALDH1A1 inh, LMNA splice mod)
N[C@@H](C(=O)O)[C@@H]1C[C@H]1C(=O)O	none (no result: HPGD block, ALDH1A1 inh, HttQ103 aggreg, LMNA splice mod)
Cc1ccccc1NNC(N)=S	ALDH1A1 inh 22µM (no result: HPGD block)
